Assay outcomes: PubChem, National Center for Advancing Translational Sciences (NCATS)
This is a sample that favours compounds with a hit; in the whole collection about 6.3% have one here.
TGFb SMAD3 inh = blocks TGF-b signaling. HepG2 CAGA-GFP TGF-b/SMAD3 reporter, GFP fluorescence, 18 h; TGF-beta stimulated, 500 pg/mL final. Potency, µM (top dose mostly 46.1 µM), without a hit: at the top dose activity, negative = inhibition, hits mostly inhibitors. actives 1.2% (n = 410,000); further: on the % scale 0 is the no-effect control and ±100 the full control effect; nearly all actives have a fitted effect of over 65% in size
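Cell-based qHTS in HEPG2 carrying a CAGA-GFP Smad reporter; compounds added before 500 pg/mL final TGF-beta, 18 h incubation at 37 degrees C, GFP fluorescence quantified per cell by imaging cytometry.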
ATXN2 expr inh = reduces ATXN2 reporter expression in HEK-293 cells | actives 0.72% (n = 360,000) | Potency, µM (highest dose often 57 µM), for the others: at the highest dose activity change, negative = inhibition, actives largely listed as inhibitors | AID 1745845 | HEK-293 ATXN2-luciferase reporter, luminescence, 24 h; further: on the % scale 0 is the no-effect control and ±100 the full control effect; nearly all actives have a fitted effect of over 55% in size
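ATXN2-luciferase reporter cells (luciferase flanked by upstream and downstream ATXN2 gene portions) were treated 24 h at 37 °C with compounds at up to 57 uM. SteadyGlo luminescence gave expression; GF-AFC fluorescence gave viability.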
ATXN viability = reduces viability in counter-screen for ATXN expression inhibitors; actives 0.49% (n = 400,000); AID 651635; S2 cells (HEK-293 line with an ATXN2-luciferase reporter) viability, CellTiter-Fluor protease fluorescence, 24 h; Potency, µM (top dose mostly 56.7 µM), hits mostly cytotoxic; further: nearly all actives have a fitted effect of over 40% in size
VP16 counter = counter-screen for ROR gamma inhibitors: Gal4-VP16 reporter; actives 3.5% (n = 310,000); Drosophila S2 Gal4-VP16 UAS-luciferase, luminescence, 20 h; AID 2546; Potency, µM (highest dose often 53.6 µM), for inactives: at the top dose activity, negative = inhibition, most hits filed as inhibitors;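 further: Gal4-VP16 expression switched on by copper sulfate through the metallothionein promoter; on the % scale 0 is the no-effect control and ±100 the full control effect; nearly all actives have a fitted effect of over 50% in size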
RORgamma inh = blocks mouse ROR gamma transcriptional activity | P51450 | Drosophila S2 Gal4-RORgamma UAS-luciferase reporter, 20 h | Potency, µM (series often up to 53.6 µM), without a hit: top-dose activity change, negative = inhibition, actives largely listed as inhibitors | actives 5.4% (n = 310,000) | AID 2551; further: on the % scale 0 is the no-effect control and ±100 the full control effect; nearly all actives have a fitted effect of over 60% in size
Target sequence (P51450 whole entry, looked up, the tested form may be a part): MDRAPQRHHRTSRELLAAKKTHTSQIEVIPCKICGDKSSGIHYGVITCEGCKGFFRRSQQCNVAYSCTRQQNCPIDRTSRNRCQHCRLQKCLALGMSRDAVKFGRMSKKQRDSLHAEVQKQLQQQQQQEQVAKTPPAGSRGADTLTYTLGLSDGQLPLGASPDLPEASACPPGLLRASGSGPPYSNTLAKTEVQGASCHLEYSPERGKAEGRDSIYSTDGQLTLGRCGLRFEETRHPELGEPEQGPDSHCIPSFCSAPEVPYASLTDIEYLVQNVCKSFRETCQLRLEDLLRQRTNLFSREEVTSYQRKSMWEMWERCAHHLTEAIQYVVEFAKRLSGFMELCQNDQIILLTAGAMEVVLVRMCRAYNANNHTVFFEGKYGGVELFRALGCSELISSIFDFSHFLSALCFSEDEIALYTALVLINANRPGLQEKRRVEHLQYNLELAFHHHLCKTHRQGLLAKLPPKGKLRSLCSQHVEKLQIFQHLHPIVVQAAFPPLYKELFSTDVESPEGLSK
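Schneider cells (Drosophila), stable Gal4 DBD–ROR gamma + UAS-luc; 1 hr cmpd preincubation; Cu2+ induction 700 uM final; 20 hr ambient; luminescence.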
HepG2 tox = kills HepG2 cells in TGF-b inhibitor counter-screen. HepG2 CAGA-GFP viability, ATP luminescence, 18 h. actives 0.76% (n = 410,000). Potency, µM (series often up to 46.1 µM), for the others: top-dose activity change, negative = cytotoxicity, most hits filed as cytotoxic
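CellTiter-Glo luminescence gave cytotoxicity after 18 hours at 37 degrees C. The cells were HepG2 CAGA-GFP in 1% FBS DMEM, stimulated with 500 pg/mL TGF-beta after compound addition. %Activity was normalised to no-cell wells (complete cell-killing) and DMSO (no toxicity), and curves were fitted and classified.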
Numbers without * were called inactive; i = inactive; ? = inconclusive; · = no result given; [ ] = remark or other dose. The call rests on the fitted dose curve; in most records, active means well fitted curve in the direction sought with a large enough effect; inconclusive means small, poorly fitted or top-dose-only effect, or another doubt; inactive means no such curve, though single readings can be large; an effect the other way counts as inactive or inconclusive. Potency means the concentration at half of the fitted maximal effect.

SMILES | TGFb SMAD3 inh | ATXN2 expr inh | ATXN viability | VP16 counter | RORgamma inh | HepG2 tox
Cc1cc(C)nc(-c2cccc3c2OC(CNC(=O)C2CCOC2)C3)n1 (configuration not stated) | · | · | i | · | · | ·
CC(=O)Oc1ccc(OC(C)=O)c(SCCCCCN2CCOCC2)c1 | 16µM* | ? | ? | ? | ? | -81%
Cc1cc2oc(=O)c(CC(=O)O)c(C)c2c2occ(-c3ccc(F)cc3)c12 | -8% | 20% | i | · | · | -17%
CC(C)C1Cc2c(sc(NC(=S)NC(=O)c3ccccc3)c2C#N)CO1 (configuration not stated) | -5% | · | i | ? | 5.6µM* | 0%
CS(=O)(=O)c1ncc(Cl)c(C(=O)Nc2ccc3ccccc3c2)n1 | 5µM* | ? | 20µM* | 4.5µM* | 2.8µM* | 5.6µM*
Cc1nnc2c(N3CCN(c4ccccc4)CC3)nc3ccc(C(=O)c4ccccc4)cc3n12 | -16% | -3% | i | · | · | -4%
CCN1CCN(CCCN(Cc2ccco2)C(=S)Nc2ccc(Cl)c(C)c2)CC1 | -12% | -22% | i | 7% | 9% | 11µM*
CCN1CCN(Cc2ccc(NC(=O)c3ccc(C)c(NC(=O)c4ccno4)c3)cc2C(F)(F)F)CC1 | 0% | -29% | i | 2% | 1% | -51%
Cc1ccc(Cl)cc1NC(=O)CC(O)(C(F)(F)F)C(F)(F)F | 13µM* | ? | ? | · | -13%[0.365 µM] | -36%
Cc1cccc(OCC(=O)N(Cc2cccs2)c2ccc(Cl)cc2)c1C | ? | 15% | ? | · | · | -31%
CCN(CC)c1ccc2c(C)c(Cl)c(=O)oc2c1 | -7% | 18% | · | 3% | 11% | -5%
CC1CN(c2ccc(NC(=S)Nc3ccc(N4CC(C)OC(C)C4)cc3)cc2)CC(C)O1 (configuration not stated) | 1% | · | i | 8.9µM* | 2.5µM* | -14%
COc1ccc(NC(=O)c2cnc(C)cn2)c2ncccc12 | · | · | · | 0.56µM* | 0.32µM* | ·
CCC(C)Sc1ccc(-c2nc3ccccn3c2NCc2ccccc2)cc1OC (configuration not stated) | 13µM* | ? | ? | · | · | -60%
COC(=O)c1c(N)n(CCCN2CCOCC2)c2nc3ccccc3nc12 | 0% | -9% | i | -17% | -8% | -2%
Cc1cccc(NC(=S)NCC(c2ccccc2)N(C)C)c1 (configuration not stated) | -10% | -32% | ? | 10µM* | 3.2µM* | -21%
COc1cc(NC(=O)N2CCC3(CC2)Nc2ccccc2-n2cccc23)cc(OC)c1OC | 0% | · | · | · | · | -17%
CNC1=C(Cl)C(=O)c2ccncc2C1=O | · | · | · | 5.6µM* | 2.8µM* | ·
O=C(N/N=C(\c1ccccc1)c1cccnc1)c1cccc(F)c1 | ? | ? | ? | · | 0.13µM* | -40%
COc1cccc(Cc2nc3cccnc3n2C2CCN(C(=O)c3n[nH]c4c3CCCC4)CC2)c1 | · | · | i | · | · | ·
COc1ccc(-n2nnnc2C(c2ccnc3ccccc23)N2CCN(C/C=C/c3ccccc3)CC2)cc1 (configuration not stated) | ? | ? | ? | · | · | -23%
COc1cc(-c2nc3ccccn3c2/N=C/c2ccccc2)ccc1O | -3% | 37% | i | -5% | 13µM* | -14%
CCOc1ccc(C(=O)Nc2cccc3cccnc23)cc1 | 3% | 25% | i | 13% | -22% | -25%
COc1ccc(-n2c(-c3ccc(C)cc3)n[nH]c2=S)cc1 | -1% | 2% | i | 3.2µM* | 1.4µM* | 2%
COc1ccccc1NC(=O)/C(C#N)=C/c1ccncc1 | 4% | -17% | i | 2.5µM* | ? | 0%
SMILES | TGFb SMAD3 inh | ATXN2 expr inh | ATXN viability | VP16 counter | RORgamma inh | HepG2 tox
CC(C)(C)n1ncc2c(=O)n(Cc3cc(Cl)ccc3Cl)cnc21 | -8% | · | · | · | · | -5%
CN(C)c1ccc(/C=C/c2ccnc3ccccc23)cc1N | -2% | · | · | · | · | -26%
O=c1c2ccccc2[nH]c(=S)n1CC1CCCO1 (configuration not stated) | 9% | 7% | i | · | · | -7%
COc1ccc(N2CCN(C(=O)c3ccc(C)c(NC(=O)c4nsc5ccccc45)c3)CC2)cc1 | -18% | 4% | i | · | · | -3%
Cn1c(=O)c2c(nc(NCc3ccco3)n2Cc2ccccc2Cl)n(C)c1=O | 0% | -1% | i | 4.5µM* | -35% | -16%
Cc1ccc(NC(=S)Nc2ccc(F)cc2)cc1C | ? | -3% | ? | 7.1µM* | 7.1µM* | -50%
C(=Nc1ccc2ccccc2n1)c1ccccn1 | 4% | · | · | · | · | 5%
COc1ccccc1-n1cc(-c2ccc([N+](=O)[O-])cc2)[nH]c1=S | -8% | -6% | i | -22% | 1.6µM* | -13%
CCOC(=O)C(Cc1c[nH]c2ccccc12)NC(=O)c1ccccc1Br (configuration not stated) | ? | 26% | i | ? | 8.9µM* | 0%
O=C1C2C3C=CC(C3=C3CCCCC3)C2C(=O)N1c1ccccc1 (configuration not stated) | 9% | -5% | i | 2% | 13µM* | 6%
O=C(Nc1ccc(F)cc1)c1ncn(-c2ccccc2)n1 | 1% | 38% | i | · | · | -7%
O=c1n2c(c(O)n1C1CCCCC1)C(c1ccccc1)=Nc1ccccc1C2 | ? | 11% | i | · | · | -8%
COc1ccc(/C=C/C(=O)Nc2ccc3c(c2)CCC3)cc1OC | 0% | -13% | i | 4µM* | ? | -10%
CC1(C(=O)NS(=O)(=O)c2ccc(Cl)cc2)CCN1C(=O)CC1CC1 (configuration not stated) | ? | 12% | i | · | · | -6%
CCCCCCN[C@H]1CCC2C3CC=C4C[C@@H](O)CC[C@]4(C)C3CC[C@@]21C (some centres not stated) | 2% | -15% | i | · | · | -10%
C/C(CC(=O)Nc1ccc(N(C)C)cc1)=N\NC(=O)c1ccccc1O | -29% | -21% | i | ? | 23%[1.91 µM] | -31%
O=C(NCc1ccc(F)cc1)c1ccc(CSc2nc3ccncc3n2Cc2ccc(F)cc2)cc1 | ? | -26% | ? | · | · | -13%
Cc1cc(/C=C2\SC(=O)N(C)C2=O)c(C)n1-c1ccc(O)cc1 | ? | · | i | -27% | 19% | -64%
